# Assay outcomes deposited in PubChem BioAssay by National Center for Advancing Translational Sciences (NCATS).
# 12-LOX inh – blocks human arachidonate 12S-lipoxygenase; purified 12hLO, xylenol orange hydroperoxide absorbance; Potency, µM (highest dose often 108 µM), for the others: at the highest dose activity change, negative = inhibition, actives largely listed as inhibitors; AID 1671190; 580,000 compounds, 1.1% hits; P18054; further: potency means the concentration at half of the fitted maximal effect
# Target sequence (P18054 whole entry, looked up): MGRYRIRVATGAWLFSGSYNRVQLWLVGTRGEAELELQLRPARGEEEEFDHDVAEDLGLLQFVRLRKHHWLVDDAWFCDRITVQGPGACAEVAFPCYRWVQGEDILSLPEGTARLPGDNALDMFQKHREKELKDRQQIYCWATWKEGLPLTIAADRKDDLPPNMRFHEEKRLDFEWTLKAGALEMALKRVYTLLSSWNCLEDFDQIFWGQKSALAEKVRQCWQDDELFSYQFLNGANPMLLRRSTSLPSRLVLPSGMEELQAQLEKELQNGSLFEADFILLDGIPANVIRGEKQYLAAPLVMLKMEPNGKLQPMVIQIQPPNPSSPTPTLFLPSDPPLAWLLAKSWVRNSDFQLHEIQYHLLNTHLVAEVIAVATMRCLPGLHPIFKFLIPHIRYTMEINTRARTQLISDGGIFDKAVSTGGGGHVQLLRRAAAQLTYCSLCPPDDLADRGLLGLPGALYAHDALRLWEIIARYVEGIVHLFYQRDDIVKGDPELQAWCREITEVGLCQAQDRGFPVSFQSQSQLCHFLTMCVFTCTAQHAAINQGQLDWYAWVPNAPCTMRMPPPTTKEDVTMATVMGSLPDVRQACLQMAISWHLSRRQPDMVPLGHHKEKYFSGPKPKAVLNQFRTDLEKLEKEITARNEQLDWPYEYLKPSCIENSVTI
#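 Hydroperoxide product was detected by ferrous iron/xylenol orange as the 573 to 405 nm absorbance ratio. Arachidonic acid at 40 uM (final) was turned over for 30 min at room temperature by 150 nM human 12hLO, pH 7.0 Hepes buffer, after 15 min compound preincubation.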
# TDP1 cell CPT – DT40-hTDP1 cell growth loss with CPT; chicken DT40 Tdp1-/-;hTDP1 cells + 20 nM CPT, ATP luminescence, 48 h; Potency, µM (highest dose often 46.2 µM), for inactives: top-dose activity change, negative = growth inhibition, actives largely listed as inhibitors; 420,000 compounds, 12% hits; AID 686979; further: potency means the concentration at half of the fitted maximal effect; nearly all actives have a fitted effect of over 55% in size
#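 Cell growth measured by CellTiter-Glo luminescence after a minimum 48 h, 37 C compound exposure with 20 nM CPT in Tdp1-knockout DT40 cells stably expressing hTDP1, seeded 400/well; qHTS titration format.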
# HT1080 IDH1KD tx – kills HT-1080 cells with IDH1 knockdown | HT-1080 IDH1 knockdown viability, ATP luminescence, 48 h | Potency, µM (series often up to 46.1 µM), for the others: at the highest dose activity, negative = toxicity, usual class: cytotoxic | 360,000 compounds, 2% hits | AID 686971;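 further: potency means the concentration at half of the fitted maximal effect; 0% = DMSO wells and -100% = cell-free medium wells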
#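 Using the IDH1-knockdown HT-1080 line run in the same batch and compound series as the NT line, viability after 48 h at 37 °C was determined by CellTiter-Glo luminescence and expressed as % activity.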
# HT1080NT lethal – kills 2HG-producing HT-1080-NT fibrosarcoma cells. HT-1080-NT fibrosarcoma viability, CellTiter-Glo ATP luminescence, 48 h. Potency, µM (titrated, usually from 46.1 µM), without a hit: at the highest dose activity, negative = less viability, hits mostly cytotoxic. 360,000 compounds, 1.6% hits;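 further: NT is the 2HG producing partner of a matched IDH1 knockdown line; potency means the concentration at half of the fitted maximal effect; 0% = DMSO-treated cells and -100% = media-only wells without cells; nearly all actives have a fitted effect of over 55% in size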
#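 Viability of the 2HG-overproducing fibrosarcoma line after 48 hours of compound exposure at 37 degrees C was determined by luminescence with CellTiter-Glo, and concentration-effect curves were then fitted and categorized.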
# IL-1B inflam inh – blocks inflammasome-driven IL-1 beta release. THP-1 LPS/ATP IL-1B secretion, AlphaLISA, 16 h; active compounds read low. activity change, % at 57.5 µM. 360,000 compounds, 4.7% hits; in the data active means activity change below about -50%; inconclusive means mostly about -30% to -49%
#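 THP-1 cells pretreated 1 hr with compounds (up to 57.5 uM final), then stimulated with LPS (250 ng/mL final) plus ATP (1.25 mM final); secreted IL-1B measured by AlphaLISA after 16 hr, decreased signal indicating inhibition.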
# DT40 TDP1 no CPT – qHTS for Inhibitors of human tyrosyl-DNA phosphodiesterase 1 (TDP1): qHTS in cells in absence of CPT | DT40 Tdp1-/- hTDP1 cells, no CPT, ATP luminescence, 48 h | Potency, µM (titrated, usually from 46.2 µM), inactives show at the highest dose activity change, negative = growth inhibition, most hits filed as inhibitors | 420,000 compounds, 15% hits; further: potency means the concentration at half of the fitted maximal effect; nearly all actives have a fitted effect of over 55% in size
#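 Readout: luminescence from CellTiter-Glo after 30 min in the dark at RT. Cells: DT40 Tdp1-/- with stable hTDP1, 400/well. Exposure: compounds alone, ≥48 hr, 37 °C.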
# Starred values were filed as active, the others as inactive; ? = inconclusive; . = no result shown; [ ] = dose if it differs, or a comment. Shown is part of a subset that was picked to be rich in hits. Unless noted, the call rests on the fitted dose curve; in most records, active means well fitted curve in the direction sought with a large enough effect; inconclusive means small, poorly fitted or top-dose-only effect, or another doubt; inactive means no such curve, though single readings can be large; an effect the other way counts as inactive or inconclusive. Unless noted, on the % scale 0 is the no-effect control and ±100 the full control effect.
SMILES,12-LOX inh,TDP1 cell CPT,HT1080 IDH1KD tx,HT1080NT lethal,IL-1B inflam inh,DT40 TDP1 no CPT
O=[N+]([O-])c1cccc(S(=O)(=O)c2ccc(N3CCCCC3)c([N+](=O)[O-])c2)c1,-2.7%,?,-23.9%,-11.6%,-15.5,25.9µM*
COCc1[nH]nc2c1C(c1ccnc3ccccc13)C(C#N)=C(N)O2 (stereo unspecified),-3.0%,18.4µM*,7.7%,-2.6%,-25.1,9.2µM*
CCOc1ccccc1N1CCN(c2nc(N)c(C#N)c(CC#N)c2C#N)CC1,-13.6%,?,-5.4%,-5.6%,1.7,20.6µM*
O=C(CSc1ccc(Cl)cc1)c1cc2ccccc2oc1=O,7.08µM*,.,.,.,.,.
CC1C(c2ccc(Cl)cc2)=[N+]([O-])C(C)(C)N1O (stereo unspecified),10.7%,.,.,.,.,.
Cc1cc(C(=O)N(C)CC2(C)CCOCC2)nn1C,49.0%,.,.,.,.,.
COc1cccc2cc(C(=O)N3c4ccccc4CC3C)c(=O)oc12 (stereo unspecified),-13.1%,.,.,.,.,.
Oc1ccccc1C=NNC(=S)NC1CC2C=CC1C2 (stereo unspecified),44.7µM*,?,?,-7.5%,117.8,?
C/C(=N/NC(=O)c1ccc(O)cc1)c1ccc(Cl)cc1,3.8%,.,.,.,.,.
O=S(=O)(c1ccc(Cl)cc1)c1cc(O)ccc1O,-78.7%,-2.2%,-11.4%,-3.6%,3.3,-29.9%
O=C(Nc1ccccc1)O[C@@H]1C[C@H]2CCC(=O)N3CC[C@@H](C1)[C@@H]23,.,?,.,.,.,11.2µM*
COC(=O)c1cc2sc(C)cc2n1Cc1nc(-c2ccc(C)cc2)oc1C,-24.2%,-0.2%,.,.,.,-13.4%
CCc1ccccc1NC(=O)N(C)CC1CCOCC1,29.4%,.,.,.,.,.
Cc1cccc(N2CCN(C(=O)c3cc4ccc5cccnc5c4[nH]3)CC2)c1C,-19.3%,23.1µM*,.,.,.,?
CCOC(=O)c1cc2c(=O)n3ccccc3nc2n(C(C)C)c1=NC(=O)C(C)(C)Oc1ccc(Cl)cc1,5.6%,0.1%,.,.,.,-14.5%
Cc1cc(C(=O)Cn2nnc3ccccc3c2=O)c(C)n1-c1ccccc1F,0.0%,?,?,-27.0%,-22.0,?
COc1ccc(N2CCN(C(=O)CCCN3C(=O)c4cccc5cccc(c45)C3=O)CC2)cc1,-40.5%,?,-29.3%,6.5%,-15.5,16.4µM*
COc1ccc(C2CC(c3cccs3)=NN2C(=O)c2ccc(Br)o2)cc1 (stereo unspecified),?,23.1µM*,-4.9%,-4.4%,-5.0,?
O=C(Nc1nnc(S(=O)(=O)N2CCCCCC2)s1)c1ccccc1Cl,-3.5%,?,0.2%,5.6%,4.2,-26.6%
CN(C)c1ncnc2c1ncn2[C@H]1CN(Cc2ccc(-c3ccccc3)cc2)C[C@@H](CO)O1,0.8%,?,2.8%,-0.6%,-5.3,14.6µM*
O=C(N/N=C/c1ccc(-c2cccc([N+](=O)[O-])c2)o1)c1cccs1,-9.6%,21.8%,7.9%,-4.6%,35.1,-25.3%
Cc1cccc(NC(=O)/C(C#N)=C/c2ccc[nH]2)c1C,469.4%,11.6µM*,0.3%,0.0%,14.6,?
N=c1n(CCN2CCCCC2)c2ccccc2n1CC(O)COc1ccc(Cl)cc1Cl (stereo unspecified),?,3.66µM*,.,.,.,4.61µM*
CCOc1cc2c3c(c1)C(C)=CC(C)(C)N3C(=O)C2=O,-14.7%,3.26µM*,?,4.61µM*,67.4,2.59µM*
COc1cc(C(=O)N2CCN(c3nccs3)CC2)cc(Cl)c1OCC(C)C,3.4%,.,.,.,.,.
SMILES,12-LOX inh,TDP1 cell CPT,HT1080 IDH1KD tx,HT1080NT lethal,IL-1B inflam inh,DT40 TDP1 no CPT
COC(=O)c1ccc(C)c(NC(=O)c2sc(COc3ccc(C)cc3)nc2C)c1,16.8%,.,.,.,.,.
COc1ccc(CCN2C(=O)N(c3ccc(OC)cc3)C(=O)C2CC(=O)Nc2ccccc2)cc1 (stereo unspecified),5.9%,-0.4%,1.3%,1.3%,-9.7,?
CCCCN(CC)Cc1c(O)ccc2c(-c3ccccc3)cc(=O)oc12,-18.7%,?,-2.7%,-0.9%,-27.3,?
C[C@H](CO)N1C[C@H](C)[C@H](CN(C)C(=O)Nc2ccc(F)cc2)OCc2ccccc2-c2c(n(C)c3ccccc23)C1=O,-1.0%,14.6µM*,-18.8%,-18.1%,26.2,13µM*
COc1ccccc1NC(=O)Nc1nc(CC(=O)N2CCN(c3ccccc3)CC2)cs1,?,16.4µM*,-18.6%,-21.5%,?,?
CN(C)c1ncc2nc(-c3cc(F)cc(F)c3)c(=O)n(C[C@H]3CCCO3)c2n1,59.8%,-6.8%,.,.,.,18.5%
COc1ccc(C(=O)N2CCC3(CCC3OC)CC2)cn1 (stereo unspecified),10.4%,.,.,.,.,.
COc1ccc(-c2cc(C(=O)N3CCN(c4cccc(C)c4C)CC3)c3ccccc3n2)cc1OC,.,?,-24.4%,-13.1%,-8.6,13µM*
CCOC(=O)[C@]12CCCC=C1N(Cc1ccco1)C(=O)[C@H](CC(=O)NCCCCc1ccccc1)C2,?,23.1µM*,?,-21.0%,?,?
CCc1ccc(NC(=O)C(CC)Sc2nc3cc4c(cc3c(=O)n2Cc2ccco2)OCO4)cc1 (stereo unspecified),0.0%,18.4µM*,-19.8%,-21.7%,-0.4,?
CC(C)(C)OC(=O)N1CCC(c2c(C(=O)Nc3ccc4c(c3)OCCO4)cnn2-c2ccc(F)cc2)CC1,0.2%,?,.,.,.,18.4µM*
CCN(CC)S(=O)(=O)c1ccc2c(c1)N(CC(=O)N1CCN(c3ccc(OC)cc3)CC1)C(=O)CO2,3.8%,20.6µM*,.,.,.,?
COc1ccc(C(=O)NCC(c2ccc(N(C)C)cc2)N2CCCC2)cc1 (stereo unspecified),-24.5%,?,.,.,.,?
N#Cc1cccc(NC(=S)N[C@H]2CO[C@H]3[C@@H]2OC[C@@H]3n2nnnc2Oc2cccc(N3CCOCC3)c2)c1,28.0%,.,.,.,.,.
CCOc1ccccc1N(C(=O)c1snc(C(N)=O)c1N)C(C(=O)NC1CCCC1)c1ccco1 (stereo unspecified),-10.7%,-1.1%,-1.4%,-6.2%,-15.6,-4.5%
Cc1ccc(NC(=S)N(C)C(c2ccccc2)c2ccccc2)cc1C,0.0%,?,-1.4%,?,-1.5,23.1µM*
